# Reference: publication PMC7862700, “An all-to-all approach to the identification of sequence-specific readers for epigenetic DNA modifications on cytosine”
# What was measured:
# Experiment in all cases: DAPPL (digital affinity profiling via proximity ligation, sequencing); 10 mM Tris-HCl pH 7.5, 50 mM NaCl, 1 mM DTT, 4% glycerol, room temperature, 30 min; GST-TFs on glutathione beads, 16-mer random dsDNA library, 0.1% formaldehyde crosslink after washing; high values mean tight binding
# Conditions in all cases: protein: recombinant; tags: N-terminal GST; dsDNA, one strand shown
# [1] = target: T1, ELK1 (Homo sapiens, UniProt P19419 1-428)
# T1 sequence: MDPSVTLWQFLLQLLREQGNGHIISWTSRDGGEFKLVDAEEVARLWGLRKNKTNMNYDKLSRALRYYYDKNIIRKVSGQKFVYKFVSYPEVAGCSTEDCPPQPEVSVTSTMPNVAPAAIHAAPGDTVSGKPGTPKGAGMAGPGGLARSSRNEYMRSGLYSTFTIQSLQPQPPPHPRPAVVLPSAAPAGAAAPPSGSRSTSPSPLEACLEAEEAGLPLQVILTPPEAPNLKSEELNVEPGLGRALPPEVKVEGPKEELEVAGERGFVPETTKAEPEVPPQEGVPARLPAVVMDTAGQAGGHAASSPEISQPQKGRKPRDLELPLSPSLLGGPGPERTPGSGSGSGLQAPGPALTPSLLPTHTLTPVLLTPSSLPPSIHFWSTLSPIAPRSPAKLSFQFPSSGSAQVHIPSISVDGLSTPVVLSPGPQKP
# Method in brief: (§1)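 Pools were built from human transcription factors expressed in yeast as GST fusions, captured on glutathione beads and DNA-barcoded, along with a tag-only sample. Incubation with 200 nmole of a 16-mer random double-stranded DNA library lasted 30 min at room temperature in Tris/NaCl/DTT/glycerol buffer, and was followed by washing, 0.1% formaldehyde crosslinking, proximity ligation, PCR amplification and Illumina NextSeq500 sequencing. Binding signal is the quotient of each hexamer's read frequency for a factor and its frequency for the tag-only sample.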
# [2] = target: T2, GABPA (Homo sapiens, UniProt Q06546 1-454)
# T2 sequence: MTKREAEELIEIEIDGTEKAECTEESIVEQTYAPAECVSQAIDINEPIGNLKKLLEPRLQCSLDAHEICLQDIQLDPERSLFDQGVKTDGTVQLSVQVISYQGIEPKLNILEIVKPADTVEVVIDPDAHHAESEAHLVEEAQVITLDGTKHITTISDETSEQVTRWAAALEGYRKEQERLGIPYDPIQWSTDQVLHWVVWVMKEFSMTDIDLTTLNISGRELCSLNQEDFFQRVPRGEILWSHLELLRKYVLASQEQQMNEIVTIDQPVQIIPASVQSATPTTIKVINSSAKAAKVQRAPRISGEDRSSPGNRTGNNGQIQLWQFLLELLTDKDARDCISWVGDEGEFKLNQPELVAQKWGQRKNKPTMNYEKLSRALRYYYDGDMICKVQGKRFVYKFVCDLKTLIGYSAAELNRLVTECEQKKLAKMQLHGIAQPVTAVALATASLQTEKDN
# Method in brief: as §1
# [3] = target: T3, ERG (Homo sapiens, UniProt P11308 1-479)
# T3 sequence: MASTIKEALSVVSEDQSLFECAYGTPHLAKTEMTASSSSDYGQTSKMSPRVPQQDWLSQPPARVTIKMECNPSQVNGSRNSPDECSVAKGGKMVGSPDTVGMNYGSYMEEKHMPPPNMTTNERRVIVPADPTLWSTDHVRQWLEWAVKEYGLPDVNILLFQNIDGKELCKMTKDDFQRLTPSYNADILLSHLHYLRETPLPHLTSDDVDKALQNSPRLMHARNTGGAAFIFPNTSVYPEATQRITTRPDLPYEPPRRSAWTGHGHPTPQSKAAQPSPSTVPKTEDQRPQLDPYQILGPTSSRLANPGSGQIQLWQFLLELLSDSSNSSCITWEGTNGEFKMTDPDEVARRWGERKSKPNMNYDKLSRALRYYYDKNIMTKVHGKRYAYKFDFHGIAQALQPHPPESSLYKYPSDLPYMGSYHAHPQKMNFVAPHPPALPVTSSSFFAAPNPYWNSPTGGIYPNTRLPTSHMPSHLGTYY
# Method in brief: as §1
# [4] = target: ELF1 (Homo sapiens, UniProt P32519 1-619)
# ELF1, sequence (P32519 whole entry): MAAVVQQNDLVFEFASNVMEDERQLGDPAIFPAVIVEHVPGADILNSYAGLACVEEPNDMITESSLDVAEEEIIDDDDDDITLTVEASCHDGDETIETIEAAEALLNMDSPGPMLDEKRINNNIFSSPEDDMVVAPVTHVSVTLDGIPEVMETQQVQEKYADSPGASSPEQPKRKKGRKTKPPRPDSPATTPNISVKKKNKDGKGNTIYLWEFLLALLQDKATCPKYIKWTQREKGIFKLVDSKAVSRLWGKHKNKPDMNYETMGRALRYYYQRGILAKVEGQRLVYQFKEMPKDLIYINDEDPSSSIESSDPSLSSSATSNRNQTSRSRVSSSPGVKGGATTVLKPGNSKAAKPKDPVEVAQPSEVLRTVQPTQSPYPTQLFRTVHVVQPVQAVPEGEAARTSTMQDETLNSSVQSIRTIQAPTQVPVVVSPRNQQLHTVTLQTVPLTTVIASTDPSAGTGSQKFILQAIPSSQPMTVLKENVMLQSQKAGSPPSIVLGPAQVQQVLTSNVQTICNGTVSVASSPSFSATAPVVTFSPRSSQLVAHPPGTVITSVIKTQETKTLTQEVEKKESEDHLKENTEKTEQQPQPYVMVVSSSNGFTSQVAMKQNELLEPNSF
# Method in brief: as §1
# [5] = target: T4, EHF (Homo sapiens, UniProt Q9NZC4 1-300)
# T4 sequence: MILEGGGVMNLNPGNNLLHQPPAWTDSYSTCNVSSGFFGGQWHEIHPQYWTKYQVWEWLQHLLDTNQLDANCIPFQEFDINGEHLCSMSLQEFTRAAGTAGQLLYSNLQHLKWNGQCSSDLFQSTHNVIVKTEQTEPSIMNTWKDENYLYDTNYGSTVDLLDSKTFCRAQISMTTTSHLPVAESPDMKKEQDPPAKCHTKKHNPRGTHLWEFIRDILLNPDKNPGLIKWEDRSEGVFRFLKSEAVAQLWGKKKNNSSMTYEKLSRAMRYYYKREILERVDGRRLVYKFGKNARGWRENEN
# Method in brief: as §1
# [6] = target: SPIB (Homo sapiens, UniProt Q01892 1-262)
# SPIB, sequence (Q01892 whole entry): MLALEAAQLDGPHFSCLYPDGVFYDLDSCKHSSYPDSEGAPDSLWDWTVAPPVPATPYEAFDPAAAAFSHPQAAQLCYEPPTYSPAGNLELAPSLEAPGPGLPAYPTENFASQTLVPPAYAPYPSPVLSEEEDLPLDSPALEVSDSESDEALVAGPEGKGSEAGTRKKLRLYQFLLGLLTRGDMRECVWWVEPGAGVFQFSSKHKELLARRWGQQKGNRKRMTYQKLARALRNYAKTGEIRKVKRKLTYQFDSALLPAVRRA
# Method in brief: as §1
# [7] = target: T5, FEV (Homo sapiens, UniProt Q99581 1-238)
# T5 sequence: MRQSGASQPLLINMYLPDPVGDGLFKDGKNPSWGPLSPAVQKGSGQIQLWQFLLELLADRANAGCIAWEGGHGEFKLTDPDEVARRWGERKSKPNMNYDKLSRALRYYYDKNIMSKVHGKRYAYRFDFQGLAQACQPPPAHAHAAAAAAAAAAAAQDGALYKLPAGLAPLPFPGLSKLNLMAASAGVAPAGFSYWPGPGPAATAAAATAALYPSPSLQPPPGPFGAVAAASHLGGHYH
# Method in brief: as §1
# [8] = target: ETV5 (Homo sapiens, UniProt P41161 1-510)
# ETV5, sequence (P41161 whole entry): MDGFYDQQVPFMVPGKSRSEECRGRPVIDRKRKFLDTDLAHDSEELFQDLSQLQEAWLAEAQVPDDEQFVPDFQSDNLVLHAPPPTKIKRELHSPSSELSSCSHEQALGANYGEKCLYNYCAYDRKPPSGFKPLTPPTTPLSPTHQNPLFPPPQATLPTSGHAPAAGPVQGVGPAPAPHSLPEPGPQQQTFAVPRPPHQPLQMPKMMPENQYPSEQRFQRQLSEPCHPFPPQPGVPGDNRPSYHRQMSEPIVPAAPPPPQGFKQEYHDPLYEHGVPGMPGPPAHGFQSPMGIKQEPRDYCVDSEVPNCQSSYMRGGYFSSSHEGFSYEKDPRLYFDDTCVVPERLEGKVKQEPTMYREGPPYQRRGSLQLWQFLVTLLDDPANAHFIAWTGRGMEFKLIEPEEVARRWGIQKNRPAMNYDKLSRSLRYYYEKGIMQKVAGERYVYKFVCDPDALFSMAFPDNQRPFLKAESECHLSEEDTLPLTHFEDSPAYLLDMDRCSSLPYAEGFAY
# Method in brief: as §1
# [9] = target: ELF4 (Homo sapiens, UniProt Q99607 1-663)
# ELF4, sequence (Q99607 whole entry): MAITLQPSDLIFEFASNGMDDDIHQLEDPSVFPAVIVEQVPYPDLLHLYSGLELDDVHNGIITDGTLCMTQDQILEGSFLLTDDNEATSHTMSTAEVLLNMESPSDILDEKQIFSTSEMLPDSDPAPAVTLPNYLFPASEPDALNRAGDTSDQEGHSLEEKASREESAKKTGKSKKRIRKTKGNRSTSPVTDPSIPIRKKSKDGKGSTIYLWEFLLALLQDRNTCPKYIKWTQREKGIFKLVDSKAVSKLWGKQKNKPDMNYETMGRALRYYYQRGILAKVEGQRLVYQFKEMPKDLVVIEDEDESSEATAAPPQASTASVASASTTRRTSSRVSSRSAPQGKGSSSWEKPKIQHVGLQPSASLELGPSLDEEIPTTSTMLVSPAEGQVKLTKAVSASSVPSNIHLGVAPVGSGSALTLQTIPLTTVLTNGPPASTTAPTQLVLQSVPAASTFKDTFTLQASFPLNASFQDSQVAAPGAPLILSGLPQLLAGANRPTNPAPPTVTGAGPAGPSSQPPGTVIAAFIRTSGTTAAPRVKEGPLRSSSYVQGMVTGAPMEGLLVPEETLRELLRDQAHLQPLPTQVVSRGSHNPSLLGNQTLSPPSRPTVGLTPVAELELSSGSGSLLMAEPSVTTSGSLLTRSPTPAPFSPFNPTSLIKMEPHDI
# Method in brief: as §1
# [10] = target: T6, ELK4 (Homo sapiens, UniProt P28324-2 1-405)
# T6 sequence: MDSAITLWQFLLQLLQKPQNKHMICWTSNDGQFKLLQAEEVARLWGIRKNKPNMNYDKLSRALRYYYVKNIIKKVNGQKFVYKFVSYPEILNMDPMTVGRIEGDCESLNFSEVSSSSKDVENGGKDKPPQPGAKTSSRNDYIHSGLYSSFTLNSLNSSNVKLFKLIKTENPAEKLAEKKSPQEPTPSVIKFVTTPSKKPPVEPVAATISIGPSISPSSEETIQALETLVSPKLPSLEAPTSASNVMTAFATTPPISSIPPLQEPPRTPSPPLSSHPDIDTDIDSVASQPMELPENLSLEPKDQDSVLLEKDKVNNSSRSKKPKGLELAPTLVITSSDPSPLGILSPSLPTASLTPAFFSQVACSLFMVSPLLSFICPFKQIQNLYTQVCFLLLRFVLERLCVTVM
# Method in brief: as §1
# [11] = target: T7, ETV2 (Homo sapiens, UniProt O00321 1-342)
# T7 sequence: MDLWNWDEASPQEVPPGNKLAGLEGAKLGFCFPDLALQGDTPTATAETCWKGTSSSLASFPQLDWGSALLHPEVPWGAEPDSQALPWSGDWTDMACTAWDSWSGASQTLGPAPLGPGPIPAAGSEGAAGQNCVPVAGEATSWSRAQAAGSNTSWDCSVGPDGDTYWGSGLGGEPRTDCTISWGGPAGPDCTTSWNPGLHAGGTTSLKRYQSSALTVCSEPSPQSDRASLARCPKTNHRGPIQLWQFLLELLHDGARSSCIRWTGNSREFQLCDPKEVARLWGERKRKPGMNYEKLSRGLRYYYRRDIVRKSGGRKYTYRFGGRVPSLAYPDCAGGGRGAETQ
# Method in brief: as §1
# [12] = target: T8, ELF3 (Homo sapiens, UniProt P78545 1-371)
# T8 sequence: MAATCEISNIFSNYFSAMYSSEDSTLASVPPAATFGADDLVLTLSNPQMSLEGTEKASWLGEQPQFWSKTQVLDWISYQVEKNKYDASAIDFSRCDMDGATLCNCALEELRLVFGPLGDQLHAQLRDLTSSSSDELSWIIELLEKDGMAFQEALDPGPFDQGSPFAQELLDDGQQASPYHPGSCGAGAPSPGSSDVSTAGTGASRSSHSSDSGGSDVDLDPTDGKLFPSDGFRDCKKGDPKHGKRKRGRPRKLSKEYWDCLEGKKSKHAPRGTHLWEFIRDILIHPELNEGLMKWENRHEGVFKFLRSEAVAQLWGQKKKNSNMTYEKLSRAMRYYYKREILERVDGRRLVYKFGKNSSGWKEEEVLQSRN
# Method in brief: as §1
# [13] = target: ETV1 (Homo sapiens, UniProt P50549 1-477)
# ETV1, sequence (P50549 whole entry): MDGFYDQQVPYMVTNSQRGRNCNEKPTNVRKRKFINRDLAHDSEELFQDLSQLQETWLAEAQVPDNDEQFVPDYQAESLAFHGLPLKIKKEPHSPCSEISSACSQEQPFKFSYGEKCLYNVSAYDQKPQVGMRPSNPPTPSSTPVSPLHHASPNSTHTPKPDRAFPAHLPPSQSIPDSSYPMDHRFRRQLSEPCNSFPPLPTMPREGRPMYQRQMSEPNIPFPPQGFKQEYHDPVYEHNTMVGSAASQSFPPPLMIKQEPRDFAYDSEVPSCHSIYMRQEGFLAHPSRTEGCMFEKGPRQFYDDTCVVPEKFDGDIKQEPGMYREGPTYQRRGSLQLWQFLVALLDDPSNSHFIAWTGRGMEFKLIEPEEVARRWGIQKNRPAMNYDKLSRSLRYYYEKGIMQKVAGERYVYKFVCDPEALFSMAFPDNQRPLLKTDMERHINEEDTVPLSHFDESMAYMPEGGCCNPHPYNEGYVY
# Method in brief: as §1
# [14] = target: T9, ERF (Homo sapiens, UniProt P50548 1-548)
# T9 sequence: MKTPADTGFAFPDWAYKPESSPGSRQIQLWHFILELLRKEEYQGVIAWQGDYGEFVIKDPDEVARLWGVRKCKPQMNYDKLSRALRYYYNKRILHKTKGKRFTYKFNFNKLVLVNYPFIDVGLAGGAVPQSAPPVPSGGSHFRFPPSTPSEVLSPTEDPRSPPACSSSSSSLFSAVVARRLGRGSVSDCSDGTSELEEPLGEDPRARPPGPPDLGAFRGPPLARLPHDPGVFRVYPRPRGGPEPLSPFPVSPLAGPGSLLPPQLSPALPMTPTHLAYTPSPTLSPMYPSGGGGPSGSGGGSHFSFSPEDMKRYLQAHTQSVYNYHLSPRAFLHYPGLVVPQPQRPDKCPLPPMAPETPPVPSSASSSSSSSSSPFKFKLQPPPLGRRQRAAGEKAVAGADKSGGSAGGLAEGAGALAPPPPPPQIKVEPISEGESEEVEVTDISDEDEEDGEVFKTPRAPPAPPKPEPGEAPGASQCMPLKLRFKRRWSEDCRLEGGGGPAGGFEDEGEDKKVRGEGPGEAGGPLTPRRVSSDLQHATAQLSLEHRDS
# Method in brief: as §1
# [15] = target: T10, ETV3L (Homo sapiens, UniProt Q6ZN32 1-361)
# T10 sequence: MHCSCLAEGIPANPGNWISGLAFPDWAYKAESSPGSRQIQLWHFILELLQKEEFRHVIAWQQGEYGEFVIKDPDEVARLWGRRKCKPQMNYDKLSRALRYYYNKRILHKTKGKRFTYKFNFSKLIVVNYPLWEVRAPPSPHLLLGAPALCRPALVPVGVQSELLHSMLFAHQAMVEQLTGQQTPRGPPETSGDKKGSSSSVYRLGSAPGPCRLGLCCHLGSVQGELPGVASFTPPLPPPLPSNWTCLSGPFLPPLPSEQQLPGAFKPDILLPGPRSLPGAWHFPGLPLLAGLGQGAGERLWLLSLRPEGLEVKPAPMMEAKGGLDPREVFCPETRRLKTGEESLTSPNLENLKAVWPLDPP
# Method in brief: as §1
# [16] = target: T11, ETS2 (Homo sapiens, UniProt P15036 1-469)
# T11 sequence: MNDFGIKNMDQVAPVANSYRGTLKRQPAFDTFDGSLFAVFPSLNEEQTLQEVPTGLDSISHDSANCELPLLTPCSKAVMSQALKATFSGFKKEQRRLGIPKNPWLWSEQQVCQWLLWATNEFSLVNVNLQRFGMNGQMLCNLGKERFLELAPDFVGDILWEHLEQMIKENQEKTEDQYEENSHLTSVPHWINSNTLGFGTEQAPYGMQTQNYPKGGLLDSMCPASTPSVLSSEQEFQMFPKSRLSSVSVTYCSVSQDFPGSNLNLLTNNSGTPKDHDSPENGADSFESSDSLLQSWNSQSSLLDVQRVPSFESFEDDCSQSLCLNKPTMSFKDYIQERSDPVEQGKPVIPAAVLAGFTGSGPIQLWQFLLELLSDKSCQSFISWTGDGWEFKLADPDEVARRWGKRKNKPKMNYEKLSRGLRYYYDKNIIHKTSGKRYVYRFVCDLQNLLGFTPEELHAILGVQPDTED
# Method in brief: as §1
# [17] = target: T12, SPDEF (Homo sapiens, UniProt O95238 1-335)
# T12 sequence: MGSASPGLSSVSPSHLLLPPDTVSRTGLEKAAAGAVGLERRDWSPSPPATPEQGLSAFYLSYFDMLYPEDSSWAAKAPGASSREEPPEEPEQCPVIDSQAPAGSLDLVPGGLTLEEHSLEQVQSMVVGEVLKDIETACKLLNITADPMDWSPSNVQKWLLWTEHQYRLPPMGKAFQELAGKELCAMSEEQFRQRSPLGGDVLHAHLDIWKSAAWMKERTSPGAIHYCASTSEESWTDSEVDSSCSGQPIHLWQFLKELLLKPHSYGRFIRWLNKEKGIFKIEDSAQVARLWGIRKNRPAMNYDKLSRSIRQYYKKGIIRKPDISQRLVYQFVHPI
# Method in brief: as §1
# [18] = target: T13, ETV3 (Homo sapiens, UniProt P41162-2 1-143)
# T13 sequence: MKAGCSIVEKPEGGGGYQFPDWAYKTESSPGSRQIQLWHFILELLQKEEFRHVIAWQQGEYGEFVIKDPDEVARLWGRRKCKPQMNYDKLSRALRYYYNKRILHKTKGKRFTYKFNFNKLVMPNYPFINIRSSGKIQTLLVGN
# Method in brief: as §1
# [19] = target: ETV6 (Homo sapiens, UniProt P41212 1-452)
# ETV6, sequence (P41212 whole entry): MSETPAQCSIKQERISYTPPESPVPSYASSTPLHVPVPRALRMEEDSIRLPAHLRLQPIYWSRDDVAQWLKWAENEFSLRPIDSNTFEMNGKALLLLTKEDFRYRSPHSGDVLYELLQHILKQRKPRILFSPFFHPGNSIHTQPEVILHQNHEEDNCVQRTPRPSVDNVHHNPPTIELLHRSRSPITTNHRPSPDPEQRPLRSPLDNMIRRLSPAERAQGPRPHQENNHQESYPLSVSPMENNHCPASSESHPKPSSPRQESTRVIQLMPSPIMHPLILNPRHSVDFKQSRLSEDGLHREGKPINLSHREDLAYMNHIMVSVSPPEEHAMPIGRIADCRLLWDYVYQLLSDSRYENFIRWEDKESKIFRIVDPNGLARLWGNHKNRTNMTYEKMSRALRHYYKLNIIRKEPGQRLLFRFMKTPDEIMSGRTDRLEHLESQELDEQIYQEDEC
# Method in brief: as §1
sequence,measurement,setting,value
ATGCAG,binding signal,[1],"1.04 fold enrichment (6-mer frequency, TF over GST control)"
same,binding signal,[2],"1.14 fold enrichment (6-mer frequency, TF over GST control)"
same,binding signal,[3],"1.09 fold enrichment (6-mer frequency, TF over GST control)"
same,binding signal,[4],"1.03 fold enrichment (6-mer frequency, TF over GST control)"
same,binding signal,[5],"1.08 fold enrichment (6-mer frequency, TF over GST control)"
same,binding signal,[6],"1.22 fold enrichment (6-mer frequency, TF over GST control)"
same,binding signal,[7],"1.11 fold enrichment (6-mer frequency, TF over GST control)"
same,binding signal,[8],"1.05 fold enrichment (6-mer frequency, TF over GST control)"
same,binding signal,[9],"1.05 fold enrichment (6-mer frequency, TF over GST control)"
same,binding signal,[10],"1.15 fold enrichment (6-mer frequency, TF over GST control)"
same,binding signal,[11],"1.1 fold enrichment (6-mer frequency, TF over GST control)"
same,binding signal,[12],"1.05 fold enrichment (6-mer frequency, TF over GST control)"
same,binding signal,[13],"1.1 fold enrichment (6-mer frequency, TF over GST control)"
same,binding signal,[14],"1.22 fold enrichment (6-mer frequency, TF over GST control)"
same,binding signal,[15],"1.08 fold enrichment (6-mer frequency, TF over GST control)"
same,binding signal,[16],"1.11 fold enrichment (6-mer frequency, TF over GST control)"
same,binding signal,[17],"1.05 fold enrichment (6-mer frequency, TF over GST control)"
same,binding signal,[18],"1.06 fold enrichment (6-mer frequency, TF over GST control)"
same,binding signal,[19],"1.06 fold enrichment (6-mer frequency, TF over GST control)"
